Assay results reported in PubChem BioAssay (NCATS).
Records with an inconclusive call do not appear. The source made the active and inactive calls. Calls follow the shape of the dose curve; as a rule, active = well fitted inhibition curve with a large enough effect; inconclusive = small, poorly fitted or top-dose-only effect; inactive = flat fitted curve, though single readings scatter.

These compounds were tested on Zika virus NS2B-NS3 protease (assay: Primary screen GU AMC qHTS for Zika virus inhibitors (AID 1347154; also: nearly all actives have a fitted effect of over 70% in size;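 as to activity change, negative = inhibition: 0% = no-inhibitor control and -100% = no-enzyme control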)). Conditions: Zika NS2B-NS3 unlinked protease, AMC fluorogenic substrate; series mostly up to 54.1 µM; activity change, negative = inhibition: at the top concentration.
Outline: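 Fluorogenic AMC-substrate cleavage by noncovalent NS2B-NS3 protease complex (25 nM, pH 8.0 Tris buffer with Tween 20) followed for 15 minutes at room temperature (~20% conversion). Percent inhibition from ex340/em450 signal change, fitted by 4-parameter Hill equation.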
Potency is read from the fitted curve at half-maximal effect.

Activity change, negative = inhibition, inactive:
Nc1ncnc2c1nc(Br)n2[C@@H]1O[C@H]2COP(=O)(O)O[C@@H]2[C@@H]1O 4.33%
NCC(O)COc1cccc2ccccc12 (centres undefined) 0.195%
NCCCC[C@@H](N)C(=O)O 5.13%
CC(C)C[C@H](NC(=O)[C@H](CCCCN)NC(=O)[C@H](CCCNC(=N)N)NC(=O)[C@H](C)NC(=O)[C@H](CO)NC(=O)[C@H](CCCCN)NC(=O)[C@H](CCCNC(=N)N)NC(=O)[C@H](C)NC(=O)CNC(=O)[C@@H](NC(=O)[C@H](Cc1ccccc1)NC(=O)CNC(=O)CNC(=O)[C@@H](N)Cc1ccccc1)[C@H](C)O)C(=O)N[C@@H](C)C(=O)N[C@@H](CC(N)=O)C(=O)N[C@@H](CCC(N)=O)C(=O)O -13.5% [at 6.83 µM]
O=Nc1ccc(O)c2ncccc12 1.72%
CCCCCCOC(=O)C1(O)CC2OC1(C)n1c3ccccc3c3c4c(c5c6ccccc6n2c5c31)C(=O)NC4 (centres undefined) 19.5% [at 4.99 µM]
N[C@H](CS)C(=O)O -6.81%
O=c1oc(-c2ccc(C(F)(F)F)cc2)nn1Cc1cc(Cl)ccc1O 16.5%
CCCCC/C=C\C/C=C\CCCCCCCC(=O)O[C@@H](CO)COC(=O)CCCCCCCCCCCCCCCCC 7.9% [at 6.83 µM]
COc1ccc(C2CC(c3c(O)cc(C)oc3=O)=NCCS2)c(OC)c1 (centres undefined) 7.7%
CNC(=O)[C@H]1O[C@@H](n2cnc3c(N)ncnc32)[C@H](O)[C@@H]1O 7.95%
Cc1[nH]c(/C=C2/C(=O)Nc3ccc(S(=O)(=O)Cc4c(Cl)cccc4Cl)cc32)c(C)c1C(=O)N1CCCC1CN1CCCC1 (centres undefined) 4.58%
c1ccc2[nH]c(NCCCc3cnc[nH]3)nc2c1 11.8%
C[C@@H](O)CNC(C)(C)CC(=O)N[C@@H]1CCc2ccccc2N(Cc2ccc(-c3ccccc3-c3nn[nH]n3)cc2)C1=O 3.99%
CO[C@H]1C[C@@H]2CC[C@@H](C)[C@@](O)(O2)C(=O)C(=O)N2CCCC[C@H]2C(=O)O[C@H](C(C)C[C@H]2CC[C@@H](O)[C@H](OC)C2)CC(=O)[C@H](C)/C=C(\C)[C@@H](O)[C@@H](OC)C(=O)[C@H](C)C[C@H](C)/C=C/C=C/C=C/1C (some centres undefined) 5.36% [at 25.8 µM]
Oc1ccc(-c2c(-c3ccccc3)nn3c(C(F)(F)F)cc(C(F)(F)F)nc23)cc1 3.06%
CCCCC[C@H](O)/C=C/[C@H]1C(=O)C=C[C@@H]1C/C=C\CCCC(=O)O 15.7% [at 6.83 µM]
Cn1cnc2nc(NCCO)nc(NCc3ccccc3)c21 9.07%
C[C@H](N)CCCP(=O)(O)O 6.69%
CCCCC/C=C\C/C=C\C/C=C\C/C=C\CCCC(=O)O[C@@H](CO)COCCCCCCCCCCCCCCCC 9.81% [at 6.83 µM]
COCCCCCCCCCCCC(=O)O 13.2% [at 6.83 µM]
Nc1ccnc2c1ncn2[C@@H]1O[C@H](CO)[C@@H](O)[C@H]1O 10.9%
OC[C@H]1O[C@@H](n2cnc3c(N[C@H]4C[C@H]5CC[C@@H]4C5)ncnc32)[C@H](O)[C@@H]1O 11.1%
CCCCCCCC/C=C\CCCCCCCC(=O)OCC(CO)OC(=O)CCCCCCC/C=C\CCCCCCCC (centres undefined) -0.778% [at 6.83 µM]
N[C@H](C(=O)O)C1C(C(=O)O)C1C(=O)O (some centres undefined) -0.748%
O=P(O)(O)C(O)c1ccc2ccccc2c1 (centres undefined) 5.33%
O=c1ncccn1[C@@H]1O[C@H](CO)C(O)[C@@H]1O (some centres undefined) 21.7%
COc1c(O)cc2oc(-c3ccc(O)cc3)cc(=O)c2c1O -18.3%
CCCCCC(=O)/C=C/C=C\CCCCCCCC(=O)O 0.325% [at 0.59 µM]
CN1C/C(=C/c2ccc(B(O)O)cc2)C(=O)/C(=C/c2ccc(B(O)O)cc2)C1 -6.4%
CCCCC[C@H](O)/C=C/C=C\C=C\C=C\[C@@H](O)[C@@H](O)CCCC(=O)O 15% [at 0.59 µM]
CCCCCCCCCCCCC(O)C(=O)O (centres undefined) 10.2% [at 6.83 µM]
COc1ccc2[nH]cc(CCO)c2c1 -6.5%
CCC(=O)NC1CCc2cccc(OC)c2C1 (centres undefined) 1.4%
COC(=O)CNC(=O)C(=O)OC 11.4% [at 6.83 µM]
CCCCC[C@H](O)CC[C@H]1[C@H](O)CC(=O)[C@@H]1CCCCCCC(=O)O 15.4% [at 6.83 µM]
O=C(O)CCc1cc(I)c(O)c(I)c1 9.07%

Potency, inactive:
N#CC(C#N)=C(N)/C(C#N)=C/c1ccc2[nH]ccc2c1

Potency, active:
CCc1c2c(nc3ccc(OC(=O)N4CCC(N5CCCCC5)CC4)cc13)-c1cc3c(c(=O)n1C2)COC(=O)C3(O)CC (centres undefined) 29.9 µM
